The campaign covered roughly 69,000 compounds. About 950 (1.4%) showed an effect of 50% or more. Shown is part of a subset that was picked to be rich in strong results.

This assay concerns Mycobacterium tuberculosis. Briefly: Cornell M. t heat shock assay. Note: in the data most compounds retested in dose-response had high values. The arrangement: dose or concentration left out as unconfirmed. It is filed as functional, organism-based.
For the compound `COC(=O)Cn1c(=O)nc2n1C(=O)N(c1ccc(C)cc1)C2`, the “Percent Effect” value was 3.714%.
In the case of `Cl.OC1(c2ccc(F)cc2)CCN(Cc2ccccc2N2CCCC2)CC1`, the “Percent Effect” value is 3.038%.
For the compound `O=C(Nc1ccccn1)c1nc(N2CCCC2)ncc1Cl`, the “Percent Effect” value is recorded as -2.485%.
As to `O=C(Nc1cccnc1)[C@H]1C[C@@H]2CN(S(=O)(=O)C3CC3)C[C@H]1O2`, the “Percent Effect” value is listed as -11.95%.
Consider `Cn1ccc(CN2CCCC23CCN(Cc2nccn2C)CC3)n1.O=C(O)C(F)(F)F.O=C(O)C(F)(F)F`, for which the “Percent Effect” value is on record as 9.444%.
The value for `CC(C)c1cc(NCC(O)c2ccncc2)n2nccc2n1` (stereo not drawn) was 0.8571%; that for `O=C(O)C(F)(F)F.O=C1C[C@H]2[C@@H](CCN2C(=O)Cc2cccs2)N1Cc1cccnc1` was -27.42%; that for `Cc1cccc(CN2CCCC2c2cccc(CCC(=O)O)n2)c1` (stereo not drawn) was -20.44%.
For `CCN(CC)S(=O)(=O)N1CC[C@H](c2ccccc2)[C@H]2NCCCC[C@H]21.Cl`, the “Percent Effect” value is on record as -6.669%.
Under `Cl.O=C(CCC1CCCC1)N1CCCC(c2ncc3c(n2)CCNC3)C1` (stereo not drawn) stands -5.492%; under `COc1cc(F)ccc1C(C(=O)O)N(C)Cc1ccon1` (stereo not drawn), 98.53%; under `COCCO[C@@H]1CCN(C(=O)c2ccc(C)o2)[C@@H]1Cc1cnn(C)c1`, 11.53%.
Under `O=C(CC1CN(Cc2ccccc2)CCO1)NCCN1CCOCC1` (stereo not drawn) stands -41.8%; under `Cc1cnn(CC2CCCN2Cc2nc(C)c3ccccc3n2)c1` (stereo not drawn), 101.6%.
As for `Cc1c(Cl)cccc1S(=O)(=O)N1C[C@@H]2CC[C@H](C1)N(C)C2=O`, the “Percent Effect” value is -18.96%.
Take `Cc1cc2cccc(NC(=O)N3CC[C@@H]4CC[C@H](C3)N4C)c2o1`: the “Percent Effect” value is recorded as 25.84%.
For `O=S(=O)(CCN1CCOC(Cn2cccn2)C1)c1ccccc1` (stereo not drawn), the “Percent Effect” value was determined as 6.109%.
The value for `COCC1c2c(cnn2C)CCN1Cc1ccc(C)cc1.O=C(O)C(F)(F)F.O=C(O)C(F)(F)F` (stereo not drawn) was -35.12%; that for `O=C(Nc1cccc2c1CCCC2)C1CCCN1c1nccs1` (stereo not drawn) was 50.83%; that for `Cc1ccc(CN2Cc3ccccc3O[C@]3(CC[C@H](CO)CC3)C2)o1.Cl` was -44.64%.
Under `Cc1cnc(N2CCC3(CCN(Cc4csc(C)n4)C3=O)C2)nc1.O=C(O)C(F)(F)F` (stereo not drawn) stands -3.389%; under `COc1ccc(-c2nnc(CNCCn3cccn3)o2)cc1`, -11.96%; under `NC(=O)NC(=O)CN1CCN(CC2CC2)c2ccccc21`, 61.15%.
Under `CCS(=O)(=O)N1CC[C@H]2CO[C@H](CN(C)C)[C@H]2C1.O=C(O)C(F)(F)F` stands -39.84%.
Take `CC(c1cccs1)N(C)Cc1cnc(-c2ccccn2)nc1` (stereo not drawn): the “Percent Effect” value is 106.1%.
Take `CC(=O)N1CCc2c(nc(N(C)C)nc2NCc2cccs2)C1`: the “Percent Effect” value was determined as -2.548%.
The value for `COc1ncc(CN(CCN(C)C)Cc2ccc(C)s2)cn1` was -3.645%; that for `CCNc1ccnc(N2Cc3cnc(CC(C)C)nc3C2)n1` was 35.37%; that for `Cc1[nH]/c(=N\C(=O)c2csc(NC3CCCC3)n2)sc1C` was 101.9%.
For `CCOCC1CN(c2ccncn2)Cc2cnn(CC3CC3)c21.O=C(O)C(F)(F)F.O=C(O)C(F)(F)F` (stereo not drawn), the “Percent Effect” value turned out to be -24.31%.
Under `Cc1nc2c(c(C)c1CC(=O)NCc1cccs1)c(=O)[nH]n2C` stands 11.25%; under `O=C(O)C(F)(F)F.O=C(O)C(F)(F)F.O=C(O)c1c(-c2cccnc2)ncc2c1CCN(Cc1cccnc1)C2`, -14.58%.
Regarding `CN(Cc1nc(COc2ccccc2)no1)CC1Cc2ccccc2O1` (stereo not drawn), the “Percent Effect” value is given as 29.18%.
Under `CCCN(CC1CC1)C(=O)CN1CCCC1c1cnn(C)c1` (stereo not drawn) stands 3.305%.
As for `Cc1ccc2c(c1)C(NCc1ccccn1)CC2` (stereo not drawn), the “Percent Effect” value is given as 89.07%.
Under `Cc1cnccc1CNCc1ccc(OC23CCCN(CC2)C3)cc1` (stereo not drawn) stands -9.053%; under `CCc1[nH]c2c(CNc3nccc(N)n3)cc(F)cc2c1C`, 15.63%.
Turning to `Cc1cc(O)c(OCC(=O)/N=c2\[nH]c(C)c(C)s2)cn1`, the “Percent Effect” value is on record as 14.69%.
Under `Cc1cc(=O)n(CC(=O)NCCC(C)C)c(-c2cccc(Cl)c2)n1` stands 9.879%; under `CC(C)CS(=O)(=O)N1C[C@H]2C[C@H](C(=O)N(C)C)[C@@H](C1)O2`, 1.328%; under `Cc1nc(C(C)NC(=O)NCc2nccn2CC(C)C)cs1` (stereo not drawn), 0.1192%.
`Cc1cccc(CN2CCCC2c2cncc(Nc3nncs3)n2)c1` (stereo not drawn): the “Percent Effect” value is reported as 96.91%.
Take `CCCN1CCN(Cc2cc(Cl)cc(Cl)c2)[C@H]2CS(=O)(=O)C[C@H]21`: the “Percent Effect” value is reported as 31.79%.

For the origin of these results see ChEMBL document CHEMBL3988442, “University of Dundee, Small-Polar-MMV Screening Library” (2021).
